PubChem BioAssay AID1041 (National Center for Advancing Translational Sciences (NCATS), 2008)
Activity calls are given as the source filed them.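 Rule for the calls: active = compound lifting p16 RNA above DMSO-treated cells by a clear fold change, a shift of a few PCR cycles; inactive = the rest, including any drop in level.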

Test: p16 Derepression/Induction Secondary Assay for qHTS Assay for Epigenetic Modulators
Details: H358 cells, p16 mRNA RT-qPCR, 72 h; hits give high values
From the text: NIH Molecular Libraries Screening Centers Network [MLSCN] NIH Chemical Genomics Center [NCGC] MLSCN Grant: 1 X01 MH079860-01 Assay Provider: Elisabeth D. Martinez, University of Texas SW Medical Center NCGC Assay Overview: This secondary assay characterizes selected actives identified in the qHTS of the Locus Derepression (LDR) assay (PubChem AID 597). The LDR assay detects the derepression of a GFP reporter that is stably integrated in a region of the genome of murine c127i mammary cells that is presumably silenced. Compounds that cause derepression of the locus to express GFP are identified by enumerating GFP positive cells using a laser-scanning microplate cytometer. Selected LDR actives were assayed for the induction of p16 gene expression, a gene silenced by dense methylation of its promoter. Treatment of cells with DNA methyltransferase inhibitors like 5-azadeoxycytidine induce p16 gene expression. Compounds active in this assay may affect components involved in DNA methylation or gene transcription.
NCGC Assay Protocol Summary Exponentially growing H358 non-small cell lung cancer cells were treated daily with fresh media containing the indicated concentrations of compounds for 72 hr. Cellular RNA was extracted, quantified, DNAse treated and reverse transcribed. The resulting cDNA was amplified in TaqMan real time quantitative PCR assays (Applied Biosystems) containing validated primers specific for p16 (Hs00233365_m1). Reactions were performed on an ABI Prism 7900HT, with an initial 2 min preincubation at 50 C, followed by 10 min at 95 C and then 40 cycles of 95 C for 15 seconds and 60 C for 1 min. GAPDH and 18S ribosomal RNA were used as references. Gene expression was measured by fold-induction over control DMSO-treated samples (36-37 average cycle time). Increases corresponded to at least 2-3 cycle time differences over DMSO controls, which were in the measurable range. Decreases in expression were considered insignificant as measurement of the DMSO samples were at the low limit of detection. Reactions were run in triplicate and error bars represent standard deviations. For further details, see R.L. Johnson, W. Huang, A. Jadhav, C.P. Austin, J. Inglese, E.D. Martinez, A Quantitative High-Throughput Screen Identifies Potential Epigenetic Modulators of Gene Expression, Analytical Biochemistry (2007), doi: 10.1016/j.ab.2007.12.028

Fold change, inactive:
O=C(CSc1cccc2cccnc12)N1CCCC1 1, CC(C)C(=O)NC(c1ccco1)c1ccc2cccnc2c1O (configuration not stated) 1, CC(C)C(=O)NC(c1ccc(N(C)C)cc1)c1ccc2cccnc2c1O (configuration not stated) 0.4, CN(C)C(=O)CSc1cccc2cccnc12 0.4, CC(C)C(=O)NC(c1ccco1)c1cc([N+](=O)[O-])c2cccnc2c1O (configuration not stated) 2, COc1ccc(C(NC(=O)C(C)C)c2ccc3cccnc3c2O)cc1 (configuration not stated) 1, CCN1CSC(=S)N(CC)C1 1, O=C(CSc1cccc2cccnc12)NCc1ccccc1 1, CN1CCN(Cc2cc(Cl)c3cccnc3c2O)CC1 1, O=Nc1ccc(O)c2ncccc12 2, CC(/C=C/C(=O)NO)=C\[C@@H](C)C(=O)c1ccc(N(C)C)cc1 1

Fold change, active:
Nc1ncn([C@H]2C[C@H](O)[C@@H](CO)O2)c(=O)n1 351
